hNpr1 antagonist: Natriuretic polypeptide receptor (hNpr1) antagonism - Primary qHTS. HEK293 hNpr1 GloSensor cGMP, ANP-stimulated luminescence. AID 1347048, 2019. hit rate 1.6% among 76,000. Potency, µM (titrated, usually from 46.3 µM), hits mostly inhibitors; calls by dose curve; note: nearly all actives have a fitted effect of over 60% in size
Target sequence (P16066 whole entry, looked up): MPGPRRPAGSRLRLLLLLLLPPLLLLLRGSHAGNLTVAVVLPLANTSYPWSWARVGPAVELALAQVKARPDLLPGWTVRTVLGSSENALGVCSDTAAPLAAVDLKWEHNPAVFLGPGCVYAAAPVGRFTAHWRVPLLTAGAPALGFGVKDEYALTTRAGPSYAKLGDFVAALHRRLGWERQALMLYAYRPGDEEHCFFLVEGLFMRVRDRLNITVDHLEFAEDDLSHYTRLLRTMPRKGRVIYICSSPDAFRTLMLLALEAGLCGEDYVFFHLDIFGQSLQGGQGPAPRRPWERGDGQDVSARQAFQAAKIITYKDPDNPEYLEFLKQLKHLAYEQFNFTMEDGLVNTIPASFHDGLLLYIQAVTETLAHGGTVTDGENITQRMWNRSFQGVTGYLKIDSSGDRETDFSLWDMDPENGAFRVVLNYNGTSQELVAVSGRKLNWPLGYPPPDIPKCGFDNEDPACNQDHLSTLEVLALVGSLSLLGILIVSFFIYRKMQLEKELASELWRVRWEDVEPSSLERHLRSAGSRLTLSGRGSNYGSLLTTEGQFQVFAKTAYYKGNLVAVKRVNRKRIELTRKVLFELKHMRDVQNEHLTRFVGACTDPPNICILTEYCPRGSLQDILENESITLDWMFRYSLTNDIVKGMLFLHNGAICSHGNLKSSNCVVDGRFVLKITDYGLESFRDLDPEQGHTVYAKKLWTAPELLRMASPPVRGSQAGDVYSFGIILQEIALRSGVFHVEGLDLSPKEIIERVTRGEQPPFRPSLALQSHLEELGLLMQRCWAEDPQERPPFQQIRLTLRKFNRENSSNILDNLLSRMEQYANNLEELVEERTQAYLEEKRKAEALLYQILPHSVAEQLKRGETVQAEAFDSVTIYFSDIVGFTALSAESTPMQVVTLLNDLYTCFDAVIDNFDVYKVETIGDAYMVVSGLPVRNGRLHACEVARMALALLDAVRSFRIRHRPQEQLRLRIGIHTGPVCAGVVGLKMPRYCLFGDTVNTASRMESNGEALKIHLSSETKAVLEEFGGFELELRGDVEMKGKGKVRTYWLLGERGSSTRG
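Compound pre-incubated 30 min at room temperature on GloSensor-loaded HEK293 cells stably carrying hNpr1 and the pGS-40F cGMP biosensor. Stimulation uses hNppA at 0.1 nM final; luminescence is taken at baseline and 20 min post-agonist.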
FLuc inh: Firefly luciferase inhibition profiling of diverse chemical library using quantitative high-throughput screening. hit rate 2.5% among 76,000. Luciferin 4-monooxygenase (Photinus pyralis), P08659. Potency, µM (series often up to 115 µM), usual class: inhibitors. purified P. pyralis luciferase, luminescence, biochemical. AID 1347043, 2019; note: nearly all actives have a fitted effect of over 65% in size
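Purified P. pyralis luciferase (10nM final) in 50mM Tris acetate pH 7.5, 10mM Mg acetate, 0.01% Tween-20, 0.05% BSA with 10uM D-luciferin and 10uM ATP. Compounds titrated qHTS. Luminescence imaged on CCD.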
HEK293 tox: Cytotoxic Profiling in HEK 293 Cell Line of Diverse Libraries Using Quantitative High-Throughput Screening; hit rate 6.6% among 94,000; HEK 293 viability, ATP luminescence (CellTiter-Glo), 48-72 h; Potency, µM (series often up to 115 µM), most hits filed as inhibitors; note: nearly all actives have a fitted effect of over 60% in size
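Read-out: CellTiter-Glo ATP luminescence. Cells: HEK 293, 250 cells/well. Exposure: 48 or 72 hr, 37 degree Celsius.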
3T3 cytotox: Cytotoxic Profiling in NIH 3T3 Cell Line of Diverse Libraries Using Quantitative High-Throughput Screening; NIH 3T3 viability, CellTiter-Glo ATP luminescence, 48-72 h; Potency, µM (series often up to 96.7 µM), most hits filed as inhibitors; hit rate 4.3% among 94,000; AID 1345082, 2018; note: nearly all actives have a fitted effect of over 55% in size
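Cytotoxicity was measured by CellTiter-Glo ATP luminescence after 48 or 72 h compound exposure at 37 °C. Mouse NIH 3T3 fibroblasts were seeded at 400 cells/well and dosed by 23 nL pin transfer.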
Hits are given with their value; . = inactive; ? = inconclusive; / = no result given. In the library only some 11% were active in any assay of this set; here they are far more common. Unless noted, calls come from the whole dose curve; as a rule, active = well fitted curve in the direction sought with a large enough effect; inconclusive = small, poorly fitted or top-dose-only effect, or another doubt; inactive = no such curve, though single readings can be large; an effect the other way counts as inactive or inconclusive.

SMILES	hNpr1 antagonist	FLuc inh	HEK293 tox	3T3 cytotox
O=C(C1CC1)N1CCCN(CCc2ccccc2)c2ccccc21	.	.	?	32µM
COC[C@@H]1CN(Cc2ccc(F)cc2Cl)C[C@H]1C(=O)NC1CC1	.	.	.	.
OCc1cccc(-c2ccc3ncc(Nc4ccccc4Cl)n3n2)c1	.	22µM	89µM	?
O[C@@H]1CO[C@H]2[C@@H]1OC[C@@H]2n1cc(-c2ccccc2)nn1	.	.	?	.
Cc1noc(C)c1-c1cc(-c2ccc(CN(C)C)cc2)cn2cncc12	.	.	?	28µM
Cn1nccc1OCc1cn2c(=O)n(C)cc(-c3cccc(OC(F)(F)F)c3)c2n1	.	.	89µM	?
CNC(=O)CCn1ncc2cc(OCc3ccccc3-c3ccc(OC)cc3C)ccc21	.	?	100µM	?
O=C(NC1CCCN(c2cc(-c3ccccc3)[nH]n2)C1)c1ccc2[nH]ccc2c1 (centres undefined)	.	31.6µM	?	?
COc1ccc(-c2cc(N3CCC(NC(=O)c4ccc(Cl)s4)CC3)n[nH]2)cc1	.	.	25µM	?
COCC1CN(C)CC12CCN(C(=O)c1cc3ccccc3[nH]1)CC2 (centres undefined)	.	?	89.1µM	.
CCC1C(=O)NCCN1Cc1cn(-c2cccc(F)c2)nc1-c1ccc(C)o1 (centres undefined)	.	28.2µM	?	?
CN(C)c1nccnc1OC1CCN(C(=O)CCC(=O)c2ccc(F)cc2)C1 (centres undefined)	.	?	?	.
COc1cccc(-c2cc(C(=O)NCC3CCCCC3)c3cnn(C)c3n2)c1	/	/	40µM	?
CC1=C[C@@H](CN2CCN(C)CC2)[C@H](C(C)C)C[C@H]1Cc1nnc(-c2ccccc2F)o1	.	.	45µM	?
COc1ccccc1-c1[nH]nc2ncc(-c3ccccc3F)nc12	.	.	?	35.5µM
COc1ncccc1-c1nc(-c2c(C)noc2C)cc2[nH]c(C)cc12	.	.	?	?
c1cc(N2CCOCC2)ncc1-c1noc([C@@H]2CCCN2)n1	.	56µM	.	.
COc1cccc(C(=O)N(C)Cc2ccc(F)cc2)c1	.	.	.	.
Oc1ccccc1CN1CCC(n2cc(-c3ccc(F)cc3)nn2)CC1	.	.	?	.
O=C(c1cccnc1)N1CCCC2(CNc3ncccc3[S+](=O)([O-])N2)C1 (centres undefined)	/	/	.	?
Cc1cnn(-c2cc(N3CCC(n4cc(C5CCCC5)nn4)CC3)ncn2)c1	?	.	45µM	?
CCCN1CCN(C(=O)c2c(C)sc3ccn(CC(C)C)c(=O)c23)CC1	.	.	.	.
Cc1cccc(NC(=O)N2CCC(CCNC(=O)C3(c4ccccc4)CC3)CC2)c1	/	/	?	.
CN1CCC(N(C)C(=O)CC2CCCN(c3cnn(C)c(=O)c3)C2)CC1 (centres undefined)	/	/	.	.
COc1ccc(CCC(=O)N2CCCCCCN(C)C(=O)[C@@H]3CCC[C@@H]32)cc1	.	.	.	.
SMILES	hNpr1 antagonist	FLuc inh	HEK293 tox	3T3 cytotox
CCNC(=O)N1CCCC(Cc2noc(-c3ccccc3)n2)C1 (centres undefined)	.	?	32µM	.
CCc1ccc(NC(=O)Cn2c(N(C)Cc3ccccc3)nc(C)cc2=O)cc1	?	.	35µM	?
CNC(=O)c1cc(-c2cnc(OC)nc2)cc2c1OCCN2Cc1cccnc1	.	.	.	?
COc1cccc(CNC(=O)C2CN(c3cccc(Cl)c3)C(=O)N2)c1 (centres undefined)	.	.	?	?
O=C(c1ccc(-c2ccccc2)cc1)N1C[C@@H]2C[C@H](C1)c1ccc(NS(=O)(=O)c3cccc(F)c3)c(=O)n1C2	.	?	50µM	?
Cc1nc(-c2ccc(Cl)cc2)n(Cc2ccccc2)c(=O)c1CCO	.	.	45µM	?
COc1ccccc1-n1c(=O)c(C(=O)N2CCN(C(=O)c3ccccc3C)CC2)nc2cccnc21	/	/	.	.
Cc1ccc([S+](=O)([O-])N2CCCC(C(=O)N3CCC(c4ccccc4)CC3)C2)cc1 (centres undefined)	/	/	.	.
CC(C)CNC(=O)N1CCC(N2C(=O)C3(CCCCC3)C2c2ccncc2)CC1 (centres undefined)	.	.	.	.
CSc1ccc(-c2cccc(C(=O)NCCNC(=O)c3ccccc3)c2)cc1	/	/	?	.
CN(C)c1cccc(C(=O)N2CCCN(c3cc(-c4ccccc4)[nH]n3)CC2)c1	.	?	?	.
COCCCNC(=O)CNC(=O)c1ccc(-c2cnc3ccccc3c2)cc1	/	/	79µM	.
COc1ccc(F)cc1-c1ccc(CN2CCCCC2C(=O)NCc2cccc(F)c2)cc1 (centres undefined)	/	/	?	35µM
Cc1ccc(OCc2nc(C3CCN(S(=O)(=O)Cc4ccccc4F)C3)no2)cc1 (centres undefined)	?	.	25µM	?
COC(=O)c1cccc(C(=O)N[C@H]2CO[C@H]3[C@@H]2OC[C@H]3OC(=O)Nc2ccc(Oc3ccccc3)cc2)c1	.	.	10µM	.
O=C(NCCc1ccccc1)c1ccc2nnc(CC3CC3)n2c1	/	/	.	?
O=C1CCN(C(=O)[C@@H]2CCCN2Cc2cccc(F)c2)CCCCCCN1	.	.	.	.
Cc1ccc(-n2c(C3CCN(C(=O)c4ccc(F)c(F)c4)CC3)n[nH]c2=O)cc1	.	.	.	10µM
CN1CC(C(=O)NCc2ccc(F)cc2)NC1=O (centres undefined)	/	/	.	.
CC(=O)N1CCC(NC[C@@H]2C=C(C)[C@H](Cc3nc4ccccc4[nH]3)C[C@H]2C(C)C)CC1	.	.	89.1µM	112µM
COc1ccc(CN(Cc2ccc(OC)cc2)[C@@H]2CO[C@H](CNC(=O)CC(C)(C)C)[C@H]2O)cc1	.	.	71µM	?
O=C(Cn1ccn2nc(-c3ccc(F)cc3)c(CO)c2c1=O)N1CCCCCC1	.	.	.	.
COCc1cc(=O)n(CC(=O)Nc2cc(C)ccc2OC)c(N2CCOCC2)n1	.	.	?	?
Cc1cccc(-c2noc([C@@H]3Cc4nc[nH]c4CN3C(=O)NC3CCCCC3)n2)c1	.	40µM	?	71µM
CN1C(=O)CCCCC1C(=O)NCc1cccc(F)c1 (centres undefined)	.	.	.	.
SMILES	hNpr1 antagonist	FLuc inh	HEK293 tox	3T3 cytotox
O=C(CC1CCCC1)Nc1cnc(-c2cccnc2)nc1	.	?	.	.
CN(Cc1ccc(F)cc1)C(=O)c1ccccc1	.	.	?	.
c1cc(-c2cc(-c3ccncc3)c3cncn3c2)c2[nH]ccc2c1	.	?	100µM	40µM
COc1ccccc1-c1cccc(CN2CCCC(C(=O)NCCCc3ccccc3)C2)c1 (centres undefined)	/	/	?	35µM
C=CCNC(=O)CN1CN(c2ccccc2)C2(CCN(C(=O)NCc3ccccc3)CC2)C1=O	.	.	.	.
Cc1nc2c(c(N3CCC(O)(CN4CCCC4)CC3)n1)CCNCC2	.	.	.	.
